The record followed here is PubChem BioAssay (NCI).

Molecules are shown by their SMILES. “And” between values parts separate entries of the source, which are not always exact repeats. Identical values can stand only once. About 83,000 compounds went through this panel and 20% of them were active in at least one assay; those are over-represented in the sample as a whole.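 Results are percent growth after 48 hours of single-concentration exposure. 100 means growth as in untreated cells, lower positive values show inhibition; negative values down to -100 show cell death.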 The source made the active and inactive calls. The calls were made as follows: active = growth percent below 10; inactive = the rest.

This test concerns MCF7 breast. As to the kind of experiment: NCI-60 one-dose screen, 48 h (100 = growth as untreated, 0 = no growth, -100 = all killed). The settings on record: 10 µM unless noted.
Consider `CCCCCCCCCC(=O)CC(=O)c1c(O)cc(O)cc1O`, for which the growth is -63.3% [75 µM] (active) and -13.9% [75 µM] (active).

Regarding `O=C1c2ccccc2-c2c1c1ccccc1c(=O)n2-c1cccnc1`, the growth was 21.1% [100 µM] (inactive) and 3.24% [100 µM] (active).

For `Cc1ccc(NC(=O)/C(Cc2cc(=O)oc3cc(O)ccc23)=N\NC(C)(C)C)cc1C`, the growth is 117% [100 µM] (inactive) and 97.1% [100 µM] (inactive).

Regarding `COC(=O)C(/C(=N/NC(N)=O)C(=O)Nc1ccc(C)cc1)c1nc2ccc([N+](=O)[O-])cc2[nH]c1=O` (centres undefined), the growth is 68.7% [100 µM] (inactive) and 41.2% [100 µM] (inactive).

`O[C@H]1[C@H](O)[C@@H](Cn2nnc(-c3ccccc3)c2-c2ccccc2)OCO[C@@H]1Cn1nnc(-c2ccccc2)c1-c1ccccc1`: the growth is -62.6% [100 µM] (active).

For the compound `Cc1cc(S(=O)(=O)O)c(NC(=O)c2oc3cc(O)ccc3c(=O)c2C)cc1Cl`, the growth is 100% [100 µM] (inactive) and 86.3% [100 µM] (inactive).

Take `O=C(CCc1ccc(O)c(O)c1)c1ccc(O)c(O)c1O`: the growth is -69.8% [100 µM] (active) and -72.6% [100 µM] (active).

Regarding `CCCCCC(O)(CCCCC)CCCCCCCCC1=C(O)c2ccccc2C(=O)C1=O`, the growth is -37.7% [100 µM] (active) and -36.7% [100 µM] (active).

In the case of `CC1OC(Oc2c(-c3cc(O)c(O)c(O)c3)oc3cc(O)cc(O)c3c2=O)C(O)C(O)C1O` (centres undefined), the growth is 77.9% [100 µM] (inactive) and -43.3% [100 µM] (active).
